PNC assembly inh: perinucleolar compartment assembly inhibition. activity change (PNC), negative = inhibition, % at 10 µM. PC3M PTB-GFP, PNC prevalence imaging, 16 h; stronger effect = lower value. hit rate 3.1% among 140,000;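 active = readout at or below -70, meaning at least 70% loss of cells showing the perinucleolar compartment, a nuclear body marking cancer cells; inconclusive = readout between -30 and a set limit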;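 note: plate controls were DMSO wells for no effect and camptothecin positive control wells for full effect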
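Read-out is percentage of cells bearing a perinucleolar compartment, from automated 20x imaging of fixed, Hoechst-stained PC3M PTB-GFP cells. Cells were seeded 4 h, then exposed 16 h to compound (23 nl of library stock) in duplicate plates.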
IMPase cell inh: IMPase inhibition in cells. P97697. CHO-M1 cells, IP1 accumulation, HTRF TR-FRET ratio. inhibition (IP1 accumulation), % at 46.1 µM. 120,000 tested, under 10 active; active = well fitted curve in the direction sought with a large enough effect in the signal ratio, not every such curve was filed as active; inconclusive = small, poorly fitted or top-dose-only effect, or a change in a side signal; inactive = no such curve, though single readings can be large or run the other way; the % refers to the signal ratio;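 note: cells stimulated with carbachol in lithium chloride buffer; plate controls were DMSO basal wells for no effect and reference inhibitor wells for full effect; higher means more IMPase inhibition seen as more IP1 and lower FRET ratio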
Target sequence (P97697 whole entry, looked up): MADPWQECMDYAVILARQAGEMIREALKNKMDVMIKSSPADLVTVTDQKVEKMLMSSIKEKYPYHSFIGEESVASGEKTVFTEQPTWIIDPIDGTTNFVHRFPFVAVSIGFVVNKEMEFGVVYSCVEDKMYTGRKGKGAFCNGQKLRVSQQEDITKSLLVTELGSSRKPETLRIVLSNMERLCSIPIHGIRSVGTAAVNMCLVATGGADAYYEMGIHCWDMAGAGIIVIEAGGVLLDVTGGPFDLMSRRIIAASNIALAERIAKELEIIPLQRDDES
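Elevated IP1 in lysates lowers TR-FRET signal (665/620 ratio and 620 channel reported). Cells were CHO-M1, given carbachol (50 uM as added) plus 50mM LiCl, pH 7.4, 30 min, 37C; compounds titrated up to 46 uM; AC50 by Hill equation.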
HPGD inh: blocks human HPGD enzyme activity; purified HPGD, NADH fluorescence kinetic, PGE2 substrate; P15428; hit rate 4.3% among 150,000; Potency, µM, for inactives: at the highest dose activity change, negative = inhibition, hits mostly inhibitors; note: potency is the fitted concentration of half-maximal effect
Target sequence (P15428 whole entry, looked up): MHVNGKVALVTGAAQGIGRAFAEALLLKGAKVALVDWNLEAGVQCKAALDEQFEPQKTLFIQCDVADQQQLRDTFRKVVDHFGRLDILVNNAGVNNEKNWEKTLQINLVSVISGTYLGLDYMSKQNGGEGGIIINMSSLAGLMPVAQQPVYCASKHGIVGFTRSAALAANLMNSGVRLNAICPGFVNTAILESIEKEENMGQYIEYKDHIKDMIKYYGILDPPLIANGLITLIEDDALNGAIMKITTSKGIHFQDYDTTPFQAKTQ
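20 nM HPGD preincubated 15 min at room temperature with compound in 50 mM Tris-HCl pH 8, 0.01% Tween 20. Started with 1 mM NAD+ and 30 uM prostaglandin E2; NADH fluorescence (360/450 nm) read 5 times over 30-s intervals, last minus first.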
12-hLO inh: 12-hLO (ALOX12) enzyme inhibition; Potency, µM (titrated, usually from 57.1 µM), without a hit: at the highest dose activity change, negative = inhibition, hits mostly inhibitors; purified 12-hLO, xylenol orange hydroperoxide absorbance; hit rate 0.12% among 150,000; active = well fitted curve in the direction sought with a large enough effect; inconclusive = small, poorly fitted or top-dose-only effect, or another doubt; inactive = no such curve, though single readings can be large; an effect the other way counts as inactive or inconclusive; note: potency is the fitted concentration of half-maximal effect; nearly all actives have a fitted effect of over 55% in size
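Purified human 12hLO (150 nM final) was preincubated with compounds for 15 min at room temperature in 25 mM Hepes pH 7.0, 0.01% Triton X-100, then reacted with 40 uM arachidonic acid for 30 min. Hydroperoxide was detected with ferrous iron/xylenol orange.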
IMPase Li inh: membrane-permeable IMPase blocker, potentiated with lithium; hit rate 0.35% among 210,000; CHO-M1 cells, IP1 TR-FRET (IP-One), carbachol + lithium; Potency, µM (highest dose often 59.4 µM), for the others: top-dose activity, negative = IMPase inhibition, actives largely listed as inhibitors; active = well fitted curve in the direction sought with a large enough effect; inconclusive = small, poorly fitted or top-dose-only effect, or another doubt; inactive = no such curve, though single readings can be large; an effect the other way counts as inactive or inconclusive;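 note: IP1 builds up when IMPase is blocked and the TR-FRET signal falls; potency is the fitted concentration of half-maximal effect; plate controls were basal vehicle for no effect and high inhibitor control for full effect; nearly all actives have a fitted effect of over 50% in size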
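CHO cells stably expressing M1 receptor (2000/well, cultured 16–30 h) treated 30 min at 37C with compound plus low lithium. Cytosolic IP1 by TR-FRET (665/620 ratio and 620 channel) after 10 min lysis; AC50 by Hill fit.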
ALDH1A1 inh: ALDH1A1 (human) enzyme inhibition. P00352. Purified ALDH1A1, NADH fluorescence, propionaldehyde substrate. Potency, µM (series often up to 75.3 µM), for inactives: at the top dose activity, negative = inhibition, usual class: inhibitors. hit rate 7.3% among 220,000. AID 1030;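 note: potency is the fitted concentration of half-maximal effect; plate controls were no enzyme wells and a reference inhibitor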
The depositor's hits bear a star; [ ] = remark or other dose. An excerpt weighted towards active compounds, which were near 11% of everything screened. Unless noted, calls come from the whole dose curve; as a rule, active = well fitted inhibition curve with a large enough effect (not every such curve was filed as active); inconclusive = small, poorly fitted or top-dose-only effect, or another doubt; inactive = no such curve, though single readings can be large or run the other way. Unless noted, % is set by controls: 0 for no effect and ±100 for the full control effect.

Cc1ccc(S(=O)(=O)CCSc2cccc(C(=O)Nc3ccccc3C(=O)O)c2)cc1 was read as PNC assembly inh inconclusive, HPGD inh 16µM*, 12-hLO inh -1%, IMPase Li inh 1% and ALDH1A1 inh inconclusive.
Screening Clc1cccc2sc(N3CCN(c4ccccc4)CC3)nc12 returned PNC assembly inh -2, IMPase cell inh -9, HPGD inh -27%, 12-hLO inh -5%, IMPase Li inh 7% and ALDH1A1 inh 4%.
O=C(c1ccco1)N1CCN(CC(O)COc2ccc3oc4ccccc4c3c2)CC1 (stereo not drawn) was read as PNC assembly inh -93*, IMPase cell inh -8, HPGD inh -9%, 12-hLO inh -3%, IMPase Li inh 15%[38.3 µM] and ALDH1A1 inh -10%.
For Cc1ccc(NC(=O)Cn2c(O)c(N=NS(=O)(=O)c3ccc(C)cc3)c3ccccc32)cc1 the results were PNC assembly inh inconclusive, HPGD inh -6%, 12-hLO inh -2%, IMPase Li inh 5% and ALDH1A1 inh 0.35µM*.
Screening CC1(OC(=O)c2ccc(Cl)nc2)C(=O)C=c2cc(-c3ccsc3)ncc2=C1OC(=O)C1CCCC1 (stereo not drawn) returned HPGD inh -8%, 12-hLO inh 6%[11.4 µM], IMPase Li inh 8% and ALDH1A1 inh 7%[13.5 µM].
Screening O=C(CSc1nnc(-c2ccc3c(c2)OCCO3)o1)N1CCCC1 returned PNC assembly inh -22, IMPase cell inh 6, HPGD inh -25%, 12-hLO inh 4%, IMPase Li inh -14%[38.3 µM] and ALDH1A1 inh 25µM*.
For O=C(C1CCN(C2CC(=O)N(c3ccc(Cl)cc3)C2=O)CC1)N1CCOCC1 (stereo not drawn) the results were PNC assembly inh -6, IMPase cell inh 3, HPGD inh -9%, 12-hLO inh 0%, IMPase Li inh 34%[38.3 µM] and ALDH1A1 inh 13µM*.
`O=C(NNC(=S)Nc1ccc(Cl)cc1)c1cccs1` gave IMPase Li inh -2% and ALDH1A1 inh 11µM*.
O=C(CN1CCOCC1)Nc1ncc(Cc2ccccc2Cl)s1 was read as PNC assembly inh inconclusive, IMPase cell inh -4, HPGD inh -18%, 12-hLO inh 6%, IMPase Li inh 4% and ALDH1A1 inh 0%.
Screening CN(C)CCCN=c1c2ccccc2n(C)c2[nH]c(=O)n(C)c(=O)c12 returned HPGD inh -1%, 12-hLO inh 0%[11.4 µM], IMPase Li inh -9% and ALDH1A1 inh -4%[13.5 µM].
Screening COC(=O)N1CCC2(CCN(Cc3ccccc3OC)CC2)CC1 returned HPGD inh -5%, 12-hLO inh 0%, IMPase Li inh 18% and ALDH1A1 inh 5%.
For C/C(=C\C(=O)O)C(=O)Nc1nccs1 the results were PNC assembly inh inconclusive, IMPase cell inh -5, HPGD inh -10%, 12-hLO inh -4%, IMPase Li inh -1%[38.3 µM] and ALDH1A1 inh 3%.
For Cc1ccc(C(=O)N/C(=C\c2ccco2)C(=O)NCCCn2ccnc2)cc1C the results were PNC assembly inh 3, IMPase cell inh -1, HPGD inh -28%, 12-hLO inh 1%, IMPase Li inh 2% and ALDH1A1 inh 25µM*.
CC(/C=N/NC(=O)Cn1cnc2c1c(=O)n(C)c(=O)n2C)=C\c1ccco1 was read as ALDH1A1 inh 22µM*.
For Cc1cc(C)c2c(-c3ccc(-c4ccc(C(F)(F)F)cc4)cc3)cc(=O)oc2c1 the results were HPGD inh -8%, 12-hLO inh -3%[0.00818 µM], IMPase Li inh 6% and ALDH1A1 inh -6%.
Screening O=C(CNC(=S)NC(=O)c1ccc(F)cc1)c1ccccc1 returned PNC assembly inh 42, HPGD inh -3%, 12-hLO inh -2%, IMPase Li inh -3% and ALDH1A1 inh inconclusive.
For COC(=O)NC(c1ccc(F)cc1)C(C(C)=O)C(=O)OC (stereo not drawn) the results were ALDH1A1 inh 28%[13.5 µM].
CC(=O)N1CC[n+]2c(-c3ccc(Cl)cc3)csc21 was read as PNC assembly inh -26, HPGD inh 18µM*, 12-hLO inh inconclusive, IMPase Li inh 7% and ALDH1A1 inh inconclusive.
`CCCC/C=C/C(NC(=O)c1cccs1)c1ccccc1` (stereo not drawn) gave HPGD inh -16%, 12-hLO inh -1%, IMPase Li inh 17% and ALDH1A1 inh inconclusive.
`NC[C@@H]1O[C@H](O[C@H]2[C@H](O)[C@H](O[C@@H]3O[C@H](CO)[C@@H](O)[C@H](N)[C@@H]3O)[C@@H](N)C[C@H]2N)[C@@H](O)[C@H](O)[C@@H]1O` gave IMPase cell inh 3[20.6 µM], HPGD inh 3%, 12-hLO inh 1%[25.6 µM], IMPase Li inh -2% and ALDH1A1 inh 13%[20.9 µM].
`COc1c(Cl)cnn(-c2ccc(Cl)c(Cl)c2)c1=O` gave IMPase Li inh 1% and ALDH1A1 inh -3%.
For CSc1nsc(/C=C/Nc2ccc(F)cc2)c1C#N the results were IMPase Li inh 14% and ALDH1A1 inh inconclusive.
For COc1ccc(S(=O)(=O)N(Cc2cc3cc(C)ccc3[nH]c2=O)CC2CCCO2)cc1 (stereo not drawn) the results were PNC assembly inh 40, IMPase cell inh 4, HPGD inh 50%, 12-hLO inh -3%, IMPase Li inh 26%[38.3 µM] and ALDH1A1 inh 8.9µM*.
CCOC(=O)c1c(-c2ccc(C)o2)csc1NC(=O)CN1CCC(C(N)=O)CC1 was read as IMPase Li inh 4% and ALDH1A1 inh 25µM*.
`COc1ccccc1NC(=O)CCC(=O)Nc1ccccc1OC` gave PNC assembly inh 2, IMPase cell inh -6, HPGD inh -5%, 12-hLO inh 0%, IMPase Li inh 20%[38.3 µM] and ALDH1A1 inh -7%.
`CC(C)Cc1csc(NC(=O)c2ccc(F)cc2)c1C(=O)O` gave PNC assembly inh 56, HPGD inh 25µM*, 12-hLO inh 0%, IMPase Li inh -2% and ALDH1A1 inh 3%.
Screening CCCn1nnc(NC(=O)c2cc(Br)cc(Br)c2OC)n1 returned PNC assembly inh -119*, IMPase cell inh 8, 12-hLO inh -3% and ALDH1A1 inh 11µM*.
`CC1CCN(C(=O)CSc2nnc(CN3CCOCC3)n2-c2ccccc2)CC1` gave PNC assembly inh inconclusive, IMPase cell inh 14, HPGD inh -12%, 12-hLO inh -8%, IMPase Li inh 13%[38.3 µM] and ALDH1A1 inh 1.3µM*.
For Cn1c(=O)c(-c2ccccc2)nc2cnc(Oc3ccccc3)nc21 the results were HPGD inh -18%, 12-hLO inh -5%, IMPase Li inh -4% and ALDH1A1 inh inconclusive.
For COc1ccc(C(=O)NNC(=O)c2ccccc2[N+](=O)[O-])cc1Br the results were PNC assembly inh 3, HPGD inh -6%, 12-hLO inh 2%, IMPase Li inh 0% and ALDH1A1 inh -6%.
For S=C(Nc1ccc(Cl)cc1)Nc1cccc2cnccc12 the results were PNC assembly inh -26, HPGD inh inconclusive, 12-hLO inh -7%, IMPase Li inh 4% and ALDH1A1 inh 18µM*.
COC(=O)c1ccc(-n2nc(C(F)(F)F)c3c2-c2ccoc2CC3)cc1 was read as PNC assembly inh 24, IMPase cell inh 6[0.0738 µM], HPGD inh -12%, 12-hLO inh -4%, IMPase Li inh 15% and ALDH1A1 inh inconclusive.
Screening COc1ccccc1N1CCN(CCCC(=O)c2ccc(F)cc2)CC1 returned PNC assembly inh 20, IMPase cell inh 8, HPGD inh 0%, 12-hLO inh 2%, IMPase Li inh 23%[38.3 µM] and ALDH1A1 inh 25%.

High-throughput results deposited in PubChem by National Center for Advancing Translational Sciences (NCATS).
